An excerpt weighted towards active compounds, which were near 3.8% of everything screened.
ATXN2 expr inh: Primary qHTS for Inhibitors of ATXN expression. HEK-293 ATXN2-luciferase reporter, luminescence, 24 h. Potency, µM (series often up to 57 µM), without a hit: at the highest dose activity change, negative = inhibition, usual class: inhibitors. 360,000 tested, 0.72% active; note: % is set by controls: 0 for no effect and ±100 for the full control effect; nearly all actives have a fitted effect of over 55% in size
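ATXN2-luciferase reporter cells (luciferase flanked by upstream and downstream ATXN2 gene portions) were treated 24 h at 37 °C with compounds at up to 57 uM. SteadyGlo luminescence gave expression; GF-AFC fluorescence gave viability.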
Nrf2 inh: Nrf2 qHTS screen for inhibitors; A549 ARE-Fluc reporter, luciferase luminescence, 18-24 h; Potency, µM (series often up to 46 µM), without a hit: at the highest dose activity change, negative = inhibition, most hits filed as inhibitors; 360,000 tested, 2.1% active; AID 504444, 2011; note: % is set by controls: 0 for no effect and ±100 for the full control effect; nearly all actives have a fitted effect of over 60% in size
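Nrf2 function is reported as luminescence of an ARE-controlled luciferase in A549 cells. Compounds were tested at several concentrations, and a CellTiter-Fluor read on the same wells flagged cytotoxicity.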
TGFb SMAD3 inh: qHTS for Inhibitors of TGF-b | AID 588855, 2011 | Potency, µM (series often up to 46.1 µM), without a hit: at the highest dose activity, negative = inhibition, actives largely listed as inhibitors | 410,000 tested, 1.2% active | HepG2 CAGA-GFP TGF-b/SMAD3 reporter, GFP fluorescence, 18 h; TGF-beta stimulated, 500 pg/mL final; note: % is set by controls: 0 for no effect and ±100 for the full control effect; nearly all actives have a fitted effect of over 65% in size
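HEPG2 CAGA-GFP reporter cells (1000/well, DMEM with 1% FBS) received compounds, then recombinant TGF-beta at 500 pg/mL final for 18 hours at 37 degrees C. Per-cell GFP summed per well was normalised to unstimulated and stimulated DMSO controls before curve fitting.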
HepG2 tox: qHTS for Inhibitors of TGF-b: Cytotox Counterscreen; HepG2 CAGA-GFP viability, ATP luminescence, 18 h; Potency, µM (highest dose often 46.1 µM), without a hit: top-dose activity change, negative = cytotoxicity, hits mostly cytotoxic; 410,000 tested, 0.76% active
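HepG2 CAGA-GFP cells (1000/well, DMEM with 1% FBS) received compound, then TGF-beta at 500 pg/mL final, and were incubated 18 hours at 37 degrees C. Viability was read by CellTiter-Glo luminescence. Media-only wells were set as complete cell-killing and DMSO as no toxicity.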
S2 tox: Viability Counterscreen for Primary qHTS for Inhibitors of ATXN expression | S2 cells (HEK-293 line with an ATXN2-luciferase reporter) viability, CellTiter-Fluor protease fluorescence, 24 h | Potency, µM (highest dose often 56.7 µM), usual class: cytotoxic | 400,000 tested, 0.49% active; note: nearly all actives have a fitted effect of over 40% in size
A549 tox: Nrf2 qHTS screen for inhibitors: counterscreen for cytotoxicity; 390,000 tested, 0.16% active; Potency, µM (doses to about 46 µM), inactives show at the highest dose activity change, negative = cytotoxicity, most hits filed as inhibitors; A549 ARE-Fluc cells, CellTiter-Fluor viability, 18-24 h; note: % is set by controls: 0 for no effect and ±100 for the full control effect
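A549 ARE-Fluc cells in 5% FBS OPTI-MEM, 5000 cells/well, rested 2 h then exposed to compounds in concentration-response for 18-24 h at 37 °C. Viability by CellTiter-Fluor fluorescence (Ex 405/Em 525) after 30 min; luciferase luminescence (BugLite, 15 min, RT) read afterwards.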
Numbers without * were called inactive; i = inactive; ? = inconclusive; · = no result given; ! = not active in a repeat. Calls come from the whole dose curve; as a rule, active = well fitted curve in the direction sought with a large enough effect; inconclusive = small, poorly fitted or top-dose-only effect, or another doubt; inactive = no such curve, though single readings can be large; an effect the other way counts as inactive or inconclusive. Potency is the fitted concentration of half-maximal effect.

SMILES	ATXN2 expr inh	Nrf2 inh	TGFb SMAD3 inh	HepG2 tox	S2 tox	A549 tox
Cc1csc(N(C)C(=O)CSc2nnc(COc3cccc4ccccc34)o2)n1	?	21µM*	?	-8%	i	0%
Cc1ccc(Oc2coc3cc(OC(=O)c4cccs4)ccc3c2=O)cc1	42%	?	14%	-13%	i	3%
Cc1c(C(=O)NCCCN2CCOCC2)oc2c1C1(CCC2)SCCS1	32%	4%	7%	-2%	i	-3%
Cc1ccc(N=C2NC(=O)/C(=C/c3cn(C)c4ccccc34)S2)cc1C	-21%	23µM*	30%	-6%	i	-19%
COc1cc(/C=C2\CCn3c2nc2cc(C(=O)O)ccc2c3=O)ccc1OC(F)F	·	5%	2%	-8%	?	0%
COc1ccc(OC)c(N=c2ssnc2Cl)c1	-5%	-1%	10%	-27%	i	1%
CCOc1cc(OCC)c(C(=O)CCC(=O)O)cc1OCC	4%	·	·	·	i	·
CN1CCN(S(=O)(=O)c2cccs2)CC1	40%	-5%	22%	21%	i	0%
O=C(NC(Nc1ncc(S(=O)(=O)c2ccc([N+](=O)[O-])cc2)s1)(C(F)(F)F)C(F)(F)F)c1ccc(Cl)cc1	14µM*	5.8µM*	?	-39%	?	?
CCCCCCN1C[C@@H](n2cc(COC(=O)c3ccccc3)nn2)[C@H](O)C[C@@H]1c1ccc(Cl)cc1	?	·	17%	1%	32µM*	·
CCOC(=O)Cn1cc(C#N)c2ccccc21	2%	2%	?	7%	i	0%
CCCCNC(=S)Nc1cccc(S(=O)(=O)NC2=NCCC2)c1	3%	4%	-8%	3.5µM*	i	2%
COc1ccc(C)cc1Nc1n[n+](-c2ccccc2)c(-c2ccc(N(C)C)cc2)s1	?	?	-17%	-41%	?	-17%
Nc1nc(C23CC4CC(CC(C4)C2)C3)[nH]c(=O)n1	-29%	1%	3%	64%	i	9%
CCOC(=O)c1c(NC(=O)CSc2nc3c(c(=O)n(C)c(=O)n3C)n2C(C)C)sc(C)c1C	-3%	6%	2%	3%	i	1%
CCOc1ccc(NC(=S)NC(=O)/C=C/c2ccc(C)cc2)c([N+](=O)[O-])c1	?	?	-27%	-7%	?	-19%
Cc1ccc(S(=O)(=O)N2CCN(C(=O)C3CSC4(C)CCC(=O)N34)CC2)cc1C (centres undefined)	8%	6%	1%	9%	i	-5%
COc1ccc(C(CC(=O)Nc2ccccn2)N2Cc3ccccc3C2=O)cc1OC (centres undefined)	2%	6%	-3%	-7%	i	1%
CCN1CCN(c2c(S(=O)(=O)c3ccc(C)c(C)c3)cnc3cc(OC)c(OC)cc23)CC1	-20%	10%	-5%	-30%	i	1%
Cc1ccc(-n2c(N)c(C(=O)Nc3c(C)n(C)n(-c4ccccc4)c3=O)c3nc4ccccc4nc32)cc1	30µM*	?	15%	3%	·	?
C=C1C(=O)[C@]23C[C@H]1CC[C@H]2[C@]1(C)[C@@H](O)CC[C@@](C)(C(=O)O)[C@H]1C[C@@H]3O	?	·	8.9µM*	-89%	·	·
COc1cc(CN2CCN(Cc3ccc([N+](=O)[O-])cc3)CC2)c([N+](=O)[O-])cc1OC	·	21µM*	?	-22%	i	-4%
Cc1ccc(NC(=O)CN2C(=O)COc3ccc(S(=O)(=O)N4CCCCCC4)cc32)cc1Cl	·	?	10µM*	-54%	·	?
O=C(NN=Cc1c(O)ccc2ccccc12)c1ccc2c(c1)OCO2	3.2µM*	16µM*	?	-81%	i	?
C[n+]1c(-c2ccccc2)cc2c(=Cc3ccc([N+](=O)[O-])cc3)c3ccccc3n21	?	?	?	-27%	?	?
SMILES	ATXN2 expr inh	Nrf2 inh	TGFb SMAD3 inh	HepG2 tox	S2 tox	A549 tox
COc1ccc(Cl)cc1-c1cc(C(=O)Nc2ccc(C)c(NS(C)(=O)=O)c2)[nH]n1	22µM*	·	?	-73%	16µM*	·
Cc1ccc(S(=O)(=O)N2C[C@H]3N(C(=O)OC(C)C)N(C(=O)OC(C)C)C[C@H](OC(=O)NCC4CCCCC4)[C@@]3(O)C2)cc1	-38%	·	?	-39%	32µM*	·
O=C(Nc1ccc(Cl)cc1)Nc1ccc(Cl)c(C(F)(F)F)c1	?	·	·	·	16µM*!	·
COc1ccc(C(=O)N2CCN(C(=O)c3ccc(-c4ccccc4)cc3)CC2)cc1OC	-27%	13µM*	4%	-1%	i	1%
O=C(Cc1ccc(Cl)cc1Cl)Nc1ccncc1Cl	-28%	9.2µM*	-2%	-9%	i	2%
C[C@H](CO)N1C[C@H](C)[C@@H](CN(C)CC2CCCCC2)Oc2c(NC(=O)Cc3ccccc3)cccc2C1=O	?	23µM*	16µM*	16µM*	32µM*	-16%
Cc1nnc(NC(=O)c2nc(S(=O)(=O)Cc3ccccc3)ncc2Cl)s1	?	?	?	-130%	32µM*	?
CC1Cc2ccccc2N1C(=O)c1ccc(N2CCCC2)c([N+](=O)[O-])c1 (centres undefined)	?	18µM*	-25%	-40%	i	?
CC(C)NC(=O)c1cnc2sc(N3CCCCCC3)nn2c1=O	·	3%	?	0%	·	-19%
CCOc1ccccc1NC(=O)c1nnn(CC(=O)Nc2ccccc2CC)c1N	?	3%	?	-3%	?	-3%
Cc1ccccc1-c1noc(-c2ccccc2OCC(=O)Nc2ccccc2[N+](=O)[O-])n1	-1%	?	-2%	-4%	i	-6%
COc1cc(/C=C2\SC(=O)N(Cc3ccc(F)cc3)C2=O)cc([N+](=O)[O-])c1O	2%	?	?	-24%	i	?
N#CCCN(Cc1cccnc1)S(=O)(=O)c1ccc2ccccc2c1	-19%	-11%	-3%	10µM*	?	-4%
CN(C)c1nc2c(N)ncnc2n1[C@H]1O[C@@H](CO)[C@H](O)[C@@H]1O	0%	-10%	-6%	7%	i	-9%
COc1cc2ncnc(NCCc3ccccc3)c2cc1OC	-25%	23µM*	?	-24%	?	-4%
CC(C)OCc1cc(CN2CCN(c3cccc(C(F)(F)F)c3)CC2)c(O)c2ncccc12	·	16µM*	1.6µM*	-53%	·	-25%
NC(=O)CC(NC(=O)Cc1cccc2ccccc12)c1ccc(NC2CCCC2)c([N+](=O)[O-])c1 (centres undefined)	1%	8%	-10%	4%	i	-3%
